An excerpt weighted towards active compounds, which were near 21% of everything screened.
CHX counter: affects cycloheximide protein synthesis inhibition readout, counter-screen | max response, % | cell reporter, cycloheximide protein synthesis inhibition counterscreen | 300,000 tested, 12% active | AID 2314; in the data active means max response mostly above about 13%, no sharp cut-off; inactive means mostly below about 14%; further: read at 38.3 µM for the half of the compounds with a filed dose; 0% is about no effect
SARS PLpro yeast: inhibitors of SARS-CoV papain-like protease in yeast; S. cerevisiae expressing SARS-CoV PLpro, growth rescue; Potency, µM (doses to about 32.9 µM), inactives show top-dose activity, positive = growth rescue, usual class: activators; 330,000 tested, 0.19% active; AID 485353; further: potency means the concentration at half of the fitted maximal effect; 0% is about no effect; nearly all actives have a fitted effect of over 55% in size
Shiga toxin inh: inhibitors of Shiga toxin in Vero cells; Vero cells, Shiga toxin protein synthesis inhibition reporter; 290,000 tested, 9.2% active; AID 2315; inhibition, % at 38.7 µM; in the data active means inhibition mostly above about 28%, no sharp cut-off; inactive means mostly below about 43%; further: 0% is about no effect
NS1 function inh: blocks influenza NS1 protein function. Potency, µM (doses to about 46.1 µM), without a hit: top-dose activity, positive = more growth. 270,000 tested, 0.4% active; further: potency means the concentration at half of the fitted maximal effect; actives are rising curves; nearly all actives have a fitted effect of over 50% in size
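Growth recovery, yeast-based: influenza A NS1 expressed in S. cerevisiae causes slow growth, and suppressors are detected by OD600. The parent strain without NS1 is used as positive control.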
Pf growth 96h: P. falciparum growth inhibition at 96 hour, primary screen for plastid delayed-death inhibitors; 320,000 tested, 6.9% active; Potency, µM (titrated, usually from 28.7 µM), inactives show at the highest dose activity change, negative = inhibition, actives largely listed as inhibitors; P. falciparum luciferase reporter growth, 96 h; AID 504834; active means well fitted inhibition curve with a large enough effect; inconclusive means small, poorly fitted or top-dose-only effect, or another doubt; inactive means no such curve, though single readings can be large or run the other way; further: potency means the concentration at half of the fitted maximal effect; on the % scale 0 is the no-effect control and ±100 the full control effect
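Parasite growth measured via integrated firefly luciferase reporter in P. falciparum. Infected erythrocytes at 2% hematocrit, 0.05% parasitemia final were treated 96 hours at 37 C under 5% CO2, and luminescence was read.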
Pf growth 48h: inhibits P. falciparum growth in the first generation, 48 h; P. falciparum luciferase growth in erythrocytes, 48 h; Potency, µM (highest dose often 28.7 µM), for inactives: at the top dose activity change, negative = inhibition, actives largely listed as inhibitors; 310,000 tested, 5.9% active; active means well fitted inhibition curve with a large enough effect; inconclusive means small, poorly fitted or top-dose-only effect, or another doubt; inactive means no such curve, though single readings can be large or run the other way; further: potency means the concentration at half of the fitted maximal effect; on the % scale 0 is the no-effect control and ±100 the full control effect
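Compounds are pin-transferred into medium, infected erythrocytes (2% hematocrit, 0.1% parasitemia final) are added, and plates sit one parasite generation at 37 C in 5% CO2. Detection reagent is then added and luminescence measured.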
Starred values were filed as active, the others as inactive; u = inconclusive; x = no result given. Unless noted, the call rests on the fitted dose curve.

SMILES	CHX counter	SARS PLpro yeast	Shiga toxin inh	NS1 function inh	Pf growth 96h	Pf growth 48h
CC(=O)Nc1ccc(NC(=O)CC2SC(=O)N(CC(=O)c3ccccc3)C2=O)cc1 (configuration not stated)	2	-3%	4	-11%	10µM*	6%
O=C(COC(=O)COc1ccccc1F)NCc1ccco1	x	13%	x	x	x	x
Cc1ccc(S(=O)(=O)Nc2cc(C)cn(Cc3ccc(F)cc3)c2=O)cc1	-3	1%	3	-2%	u	0.21µM*
Cc1ccc(N=C(NO)c2nonc2N)cc1	46*	3%	95*	3%	x	u
CC(/C=C1\N=C(SCc2ccccc2)SC1=O)=C\c1ccccc1	-3	-3%	-10	25%	4%	40%
COc1ccc(CC(=O)O/N=C(\N)Cc2cccc3ccccc23)cc1	5	-55%	-9	-12%	12µM*	u
COc1ccccc1CNC(c1ccccc1)c1ccccc1	-5	2%	-7	-14%	u	0%
Fc1ccccc1CNCCC(Cc1ccccc1)c1ccc2c(c1)OCO2 (configuration not stated)	-6	0%	-7	-32%	-14%	u
C[C@H]1O[C@@H](O[C@H]2[C@@H](O)C[C@H](O[C@H]3[C@@H](O)C[C@H](O[C@H]4CC[C@@]5(C)[C@H](CC[C@@H]6[C@@H]5CC[C@]5(C)[C@@H](C7=CC(=O)OC7)CC[C@]65O)C4)O[C@@H]3C)O[C@@H]2C)C[C@H](O)[C@@H]1O	-7	3%	-23	-7%	4.1µM*	u
Cc1ccc(N2CC(C(=O)Nc3nnc(SCc4cccnc4)s3)CC2=O)cc1 (configuration not stated)	-3	u	5	1%	0%	9%
CCS(=O)(=O)c1ccc2oc(SCC(=O)NC3CCCC(C)C3C)nc2c1 (configuration not stated)	7	26%	3	u	u	x
CN(Cc1ccccc1Br)C(=O)CSc1nnnn1C1CC1	x	0%	x	x	3.3µM*	u
COc1ccc(C2CC(c3ccccc3OC(C)=O)=NN2C(C)=O)cc1 (configuration not stated)	30*	-3%	49*	-4%	-6%	u
Cc1ccc2[nH]c(=O)c(CN(Cc3ccccc3)C(=S)NCCCN(C)C)cc2c1	26*	1%	48*	-35%	u	29%
Cc1ccc(C(C)C)c(OCc2nn(CC(=O)c3ccc(OC(F)F)cc3)c3[n+]2CCCCC3)c1	9	0%	-4	-2%	u	1.9µM*
Cc1c(OC(C)C(=O)NC2CC(C)(C)NC(C)(C)C2)ccc2c3c(c(=O)oc12)CCC3 (configuration not stated)	-5	-1%	44	3%	u	u
CC(CNC(=O)CCC(=O)N1CCOc2ccc(Cl)cc21)c1ccccc1 (configuration not stated)	-2	1%	4	-12%	13µM*	u
CCCc1cc(=O)oc2cc(C)cc(OCC(=O)Nc3ccccn3)c12	20*	-7%	11	6%	0.66µM*	0.93µM*
COCCNC(=O)c1ccccc1NC(=O)CCSc1ccccc1	2	-1%	17	4%	u	2%
CC(C)(C)c1ccc(C(=O)Nc2ccc(CN3CCS(=O)(=O)CC3)cc2)cc1	17*	0%	36	-1%	u	-17%
O=C(c1ccc(N2CCCCC2)c([N+](=O)[O-])c1)N1CCN(S(=O)(=O)c2ccccc2)CC1	x	-5%	x	x	u	12µM*
Cc1ccc(C)c(NC(=O)COC(=O)c2ccc3ccccc3n2)c1	x	-8%	x	x	24%	40%
CCn1c(O)c(N=NC(=O)CNC(=O)c2ccco2)c2ccccc21	-4	1%	-11	6%	44%	-1%
Cc1ccc(C)c(NS(=O)(=O)c2ccc3c(c2)NC(=O)CCS3)c1	9	-6%	0	21%	9.3µM*	-17%
CCN1CCN(c2ccc(N)cc2C)CC1	1	1%	-6	-4%	u	u
